From paper doi:10.1101/2024.03.05.583629 come the findings set out here.

In the assay the target is pT7_6His-AlfaTag-HOXD13 (human, UniProt P35453 263-343). Briefly: PADIT-seq. The settings on record: dsDNA, one strand shown.
Sequence of pT7_6His-AlfaTag-HOXD13 (P35453 263-343): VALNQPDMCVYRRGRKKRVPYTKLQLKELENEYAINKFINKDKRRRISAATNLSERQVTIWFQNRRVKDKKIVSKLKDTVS
Regarding “CTCGAGGATATCAAGATCTGGCCTCGGCGCGCATGCGGGAACCTCTAGCTAGCCGACTCACTATAGGGATAATCGCCCTGAGCAAAGACC”, the binding signal was -0.957 ± 0.123 log2FC. Take “CTCGAGGATATCAAGATCTGGCCTCGGCTCGTTAAAAGGAACCTCTAGCTAGCCGACTCACTATAGGGATAATCGCCCTGAGCAAAGACC”: the binding signal was determined as 3.05 ± 0.0768 log2FC. Under “CTCGAGGATATCAAGATCTGGCCTCGGCTAGCCACGCGGAACCTCTAGCTAGCCGACTCACTATAGGGATAATCGCCCTGAGCAAAGACC” stands -1.07 ± 0.127 log2FC; under “CTCGAGGATATCAAGATCTGGCCTCGGCGCGTGGCAGGGAACCTCTAGCTAGCCGACTCACTATAGGGATAATCGCCCTGAGCAAAGACC”, -0.958 ± 0.118 log2FC.

In turn, “CTCGAGGATATCAAGATCTGGCCTCGGCTTTTTAATTGGAACCTCTAGCTAGCCGACTCACTATAGGGATAATCGCCCTGAGCAAAGACC” yielded a binding signal of 2.41 ± 0.0904 log2FC. Under “CTCGAGGATATCAAGATCTGGCCTCGGCGTGGTAAAAGGAACCTCTAGCTAGCCGACTCACTATAGGGATAATCGCCCTGAGCAAAGACC” stands 1.02 ± 0.077 log2FC; under “CTCGAGGATATCAAGATCTGGCCTCGGCCGACTAAAAGGAACCTCTAGCTAGCCGACTCACTATAGGGATAATCGCCCTGAGCAAAGACC”, -0.753 ± 0.121 log2FC. Under “CTCGAGGATATCAAGATCTGGCCTCGGCTGACTAAAAGGAACCTCTAGCTAGCCGACTCACTATAGGGATAATCGCCCTGAGCAAAGACC” stands -0.535 ± 0.11 log2FC; under “CTCGAGGATATCAAGATCTGGCCTCGGCCTTTTAATTGGAACCTCTAGCTAGCCGACTCACTATAGGGATAATCGCCCTGAGCAAAGACC”, 2.53 ± 0.0779 log2FC.

Sequence “CTCGAGGATATCAAGATCTGGCCTCGGCTTTTTATAGGGAACCTCTAGCTAGCCGACTCACTATAGGGATAATCGCCCTGAGCAAAGACC” showed a binding signal of 3.37 ± 0.0926 log2FC. The same measure for “CTCGAGGATATCAAGATCTGGCCTCGGCTGTATAAAAGGAACCTCTAGCTAGCCGACTCACTATAGGGATAATCGCCCTGAGCAAAGACC”: 2.01 ± 0.0809 log2FC; for “CTCGAGGATATCAAGATCTGGCCTCGGCCTTTTATGGGGAACCTCTAGCTAGCCGACTCACTATAGGGATAATCGCCCTGAGCAAAGACC”: 3.37 ± 0.0902 log2FC; for “CTCGAGGATATCAAGATCTGGCCTCGGCTTTTTATGTGGAACCTCTAGCTAGCCGACTCACTATAGGGATAATCGCCCTGAGCAAAGACC”: 2.89 ± 0.0872 log2FC.
